Laboratory results: PubChem BioAssay AID1159580 (chemical genetic matrix, 2015)
The campaign covered roughly 5,500 compounds. About 2,000 (36%) were called active. About 18% were inconclusive and are not listed. Cut-off read from the data, not from the text of the source: active = normalized growth mostly below about 0.91 (no sharp cut-off); inconclusive = no clear call, values can overlap the other calls; inactive = mostly above about 0.92. The list shows a part of the results.

Test: chemical genetic growth profiling, strain panel (AID 1159580);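 note: tested at 20 µM; growth read once vehicle control cultures reached saturation at 30 °C; 1 = growth at the plate median or of vehicle wells; lower values mean less growth of the strain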
Conditions: S. cerevisiae deletion strains, growth OD

Measured: normalized growth

CO/N=C(\C(=O)NC1C(=O)N2C(C(=O)O)=C(COC(N)=O)CSC12)c1ccco1 (stereo unspecified)
active: locus YKL009W, strain mrt4, hits give low values 0.311 | locus YKL068W, hits give low values 0.575 | locus YKL085W, strain MDH1 (second series), hits give low values 0.0978 | locus YKL085W, strain MDH1, hits give low values 0.0978 | locus YKL190W, strain CNB1, hits give low values 0.0476 | locus YKR001C, strain vps1, hits give low values 0.0619 | locus YLR039C, strain RIC1, hits give low values 0.0948 | locus YLR058C, strain SHM2, hits give low values 0.0436 | locus YLR102C, strain apc9, hits give low values 0.0609 | locus YLR262C, strain YPT6, hits give low values 0.107 | locus YLR268W, strain sec22, hits give low values 0.0592 | locus YLR330W, strain CHS5, hits give low values 0.053 | locus YLR342W, strain FKS1 (second series), hits give low values 0.0595 | locus YLR371W, strain rom2, hits give low values 0.0612 | locus YLR418C, strain cdc73, hits give low values 0.096 | locus YML016C, strain PPZ1, hits give low values 0.0484 | locus YML032C, strain rad52, hits give low values 0.0647 | locus YML124C, strain tub3, hits give low values 0.0613 | locus YMR078C, strain ctf18, hits give low values 0.0716 | locus YMR223W, strain ubp8, hits give low values 0.0609 | locus YMR263W, strain SAP30, hits give low values 0.0627 | locus YMR307W, strain GAS1, hits give low values 0.13 | locus YNL067W, strain RPL9B, hits give low values 0.0518 | locus YNL233W, strain BNI4, hits give low values 0.061 | locus YNL250W, strain rad50, hits give low values 0.297 | locus YNL271C, strain bni1, hits give low values 0.224 | locus YNL298W, strain CLA4, hits give low values 0.235 | locus YNL307C, strain MCK1, hits give low values 0.0668 | locus YNL322C, strain KRE1, hits give low values 0.0494 | locus YNR052C, strain pop2, hits give low values 0.0644 | locus YOL012C, strain htz1 0.173 | locus YOL147C, strain pex11, hits give low values 0.0578 | locus YOR061W, strain CKA2, hits give low values 0.0318 | locus YOR069W, strain VPS5, hits give low values 0.0536 | locus YOR136W, strain idh2, hits give low values 0.067 | locus YOR144C, strain elg1, hits give low values 0.0595 | locus YOR184W, strain ser1, hits give low values 0.062 | locus YOR316C, strain cot1, hits give low values 0.0579 | locus YPR119W, strain clb2, hits give low values 0.0597 | locus YPR141C, strain kar3, hits give low values 0.56 | locus YPR163C, strain tif3, hits give low values 0.0674 | locus YPR167C, strain met16, hits give low values 0.0656 | strain wtn01, hits give low values 0.0569
inactive: locus YJR066W, strain TOR1, hits give low values 0.972 | locus YKL160W, strain elf1, hits give low values 0.961 | locus YKR026C, strain gcn3, hits give low values 0.98 | locus YKR091W, strain srl3, hits give low values 0.98 | locus YLL001W, strain dnm1, hits give low values 0.944 | locus YLL026W, hits give low values 0.991 | locus YLL041C, strain sdh2, hits give low values 0.971 | locus YLR027C, strain aat2, hits give low values 0.981 | locus YLR113W, strain HOG1, hits give low values 1.07 | locus YLR221C, strain rsa3, hits give low values 0.956 | locus YLR258W, strain gsy2, hits give low values 0.975 | locus YLR262C, strain YPT6 (second series), hits give low values 0.967 | locus YLR320W, strain mms22, hits give low values 0.93 | locus YLR342W, strain FKS1, hits give low values 0.972 | locus YLR357W, strain rsc2, hits give low values 0.963 | locus YLR370C, strain arc18, hits give low values 0.963 | locus YLR384C, strain iki3, hits give low values 0.968 | locus YML120C, strain ndi1, hits give low values 0.965 | locus YMR058W, strain fet3, hits give low values 0.968 | locus YMR125W, strain sto1, hits give low values 0.979 | locus YMR129W, hits give low values 0.983 | locus YMR205C, strain PFK2, hits give low values 0.949 | locus YMR231W, strain pep5, hits give low values 0.968 | locus YNL071W, strain lat1, hits give low values 0.974 | locus YNL183C, strain NPR1, hits give low values 0.966 | locus YNL209W, strain ssb2, hits give low values 0.985 | locus YNL248C, strain rpa49, hits give low values 0.966 | locus YNL322C, strain KRE1 (second series), hits give low values 0.969 | locus YNR049C, strain mso1, hits give low values 0.978 | locus YOR001W, strain rrp6, hits give low values 0.984 | locus YOR070C, strain gyp1, hits give low values 0.988 | locus YOR080W, strain dia2, hits give low values 0.986 | locus YOR083W, strain WHI5, hits give low values 0.953 | locus YOR106W, strain vam3, hits give low values 0.951 | locus YOR231W, strain MKK1, hits give low values 1.06 | locus YOR265W, strain rbl2, hits give low values 0.991 | locus YOR270C, strain vph1, hits give low values 0.96 | locus YOR290C, strain snf2, hits give low values 0.958 | locus YPL051W, strain arl3, hits give low values 0.97 | locus YPL078C, strain atp4, hits give low values 0.957 | locus YPL106C, strain sse1, hits give low values 0.941 | locus YPL240C, strain hsp82, hits give low values 0.982 | locus YPL256C, strain CLN2, hits give low values 1.07
